Some test systems named below: T-47D breast; BT-549 breast; MDA-MB-435 melanoma; SW-620 colon; MCF7 breast; HCT-116 colon; HCC-2998 colon; KM12 colon.
Holding throughout (test): NCI-60 one-dose screen, 48 h (100 = growth as untreated, 0 = no growth, -100 = all killed)
Settings in all cases: 10 µM unless noted

About 83,000 compounds went through this panel and 20% of them were active in at least one assay; those are over-represented in the sample as a whole.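 Results are percent growth after 48 hours of single-concentration exposure. 100 means growth as in untreated cells, lower positive values show inhibition; negative values down to -100 show cell death.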 Unmarked numbers belong to inactive results. The source made the active and inactive calls. The calls were made as follows: active = growth percent below 10; inactive = the rest.

Consider `c1ccc(-c2ccc3ccccc3c2)cc1`, for which the growth in the assay with T-47D breast was 81.4%; in the assay with BT-549 breast, 98.8%; in the assay on MDA-MB-435 melanoma, 103%; in the assay with SW-620 colon, 90.5%; in the assay with MCF7 breast it was 82.2%; in the assay with HCT-116 colon, 95.9%. Also, the growth is 107% in the assay on HCC-2998 colon and 92.9% in the assay with KM12 colon.

In the case of `O=C(Nc1ccc([N+](=O)[O-])cc1)C(=O)Nc1ccc([N+](=O)[O-])cc1`, the growth in the assay on T-47D breast is 88.7%; with BT-549 breast, 100%; in the assay on MDA-MB-435 melanoma, 106%; in the assay with SW-620 colon it was 96.5%; in the assay on MCF7 breast, 90.6%; with HCT-116 colon, 97.3%. Besides, the growth in the assay with HCC-2998 colon is 103%; with KM12 colon, 99%.

In the case of `Oc1ccc(N=Cc2ccc(OCc3ccccc3)cc2)cc1`, the growth in the assay with T-47D breast is 103%; in the assay on BT-549 breast, 84.6%; in the assay on MDA-MB-435 melanoma, 88.4%; in the assay on SW-620 colon, 96.1%; in the assay with MCF7 breast it was 99.1%; in the assay with HCT-116 colon it was 106%. For the same compound, the growth in the assay with HCC-2998 colon was 112%; with KM12 colon it was 92.8%.

With `CC1=CC(=Nc2ccc(N(C)C)cc2)C=C(C)C1=O`, the growth was 48.5% in the assay with T-47D breast; 74.1% in the assay with BT-549 breast; 75.7% in the assay on MDA-MB-435 melanoma; 93.8% in the assay with SW-620 colon; 77% in the assay on MCF7 breast; 83.5% in the assay on HCT-116 colon. The growth with HCC-2998 colon was 96.1%; in the assay on KM12 colon it was 87.5%.

For the compound `CCCC(OC(C)=O)c1ccc2c(c1)OCO2` (stereo unspecified), the growth is 100% with T-47D breast; 110% in the assay with BT-549 breast; 106% in the assay on MDA-MB-435 melanoma; 109% with SW-620 colon; 95.8% in the assay with MCF7 breast; 108% in the assay on HCT-116 colon. Also, the growth is 98% in the assay with HCC-2998 colon and 106% in the assay with KM12 colon.

As to `Cc1cc2c3ccc(C)[n+](C)c3ccc2n1C`, the growth in the assay on T-47D breast is 74.5%; with BT-549 breast, 16.8%; in the assay on MDA-MB-435 melanoma it was 52%; in the assay with SW-620 colon it was 15.1%; in the assay on MCF7 breast, 57%; in the assay with HCT-116 colon, 29.4%. In addition, the values for the growth in the assay on HCC-2998 colon and in the assay with KM12 colon were 22.2% and 5.81% (active), respectively.

Consider `BrCc1cccc(C[P+](c2ccccc2)(c2ccccc2)c2ccccc2)c1`, for which the growth was 28.2% in the assay on T-47D breast; 93.1% in the assay on BT-549 breast; 18% with MDA-MB-435 melanoma; 25.4% with SW-620 colon; 53.3% with MCF7 breast; 22.2% in the assay with HCT-116 colon. For the same compound, the growth is 33.1% with HCC-2998 colon and 30.2% with KM12 colon.

In the case of `Nc1nnc2cc(F)ccc2n1`, the growth in the assay on T-47D breast was 96%; in the assay on BT-549 breast it was 81.5%; with MDA-MB-435 melanoma, 118%; in the assay on SW-620 colon it was 94.1%; with MCF7 breast it was 96.3%; in the assay on HCT-116 colon it was 91.9%. In addition, the growth in the assay with HCC-2998 colon and in the assay with KM12 colon was 103% in each case.

In the case of `CN(C)Cc1ccccn1`, the growth was 102% in the assay on T-47D breast; 101% with BT-549 breast; 103% with MDA-MB-435 melanoma; 103% in the assay with SW-620 colon; 97% in the assay with MCF7 breast; 99.8% with HCT-116 colon. The growth in the assay on HCC-2998 colon was 119%; in the assay on KM12 colon, 111%.

For the compound `CCN(Cc1ccc(Cl)c(Cl)c1)c1ccc2nc(N)nc(N)c2c1C`, the growth with T-47D breast was -78% (active); in the assay on BT-549 breast it was 46.4%; in the assay with MDA-MB-435 melanoma, -77.4% (active); in the assay on SW-620 colon, -78.2% (active); with MCF7 breast, -92.9% (active); in the assay on HCT-116 colon, -82.4% (active). The results for the growth in the assay with HCC-2998 colon and in the assay with KM12 colon were -93.6% (active) and -92.6% (active), respectively.

Turning to `CCOP(=O)(NC(c1ccccc1)c1ccccc1)OCC`, the growth in the assay with T-47D breast is 90.4%; in the assay with BT-549 breast, 105%; with MDA-MB-435 melanoma it was 110%; with SW-620 colon, 103%; in the assay on MCF7 breast, 92.7%; in the assay with HCT-116 colon, 93.8%. In addition, the growth in the assay on HCC-2998 colon is 110%; in the assay on KM12 colon, 114%.

For the compound `C1Cc2onc(-c3noc4c3CCC4)c2C1`, the growth in the assay on T-47D breast is 108%; with BT-549 breast, 114%; in the assay with MDA-MB-435 melanoma, 113%; in the assay with SW-620 colon, 123%; in the assay on MCF7 breast it was 99.2%; with HCT-116 colon, 108%. Further, the growth was 115% with HCC-2998 colon and 106% in the assay with KM12 colon.

As for `S=c1nc(-c2ccccn2)c(-c2ccccn2)n[nH]1`, the growth was 93.9% in the assay with T-47D breast; 101% with BT-549 breast; 110% in the assay on MDA-MB-435 melanoma; 106% with SW-620 colon; 96.9% in the assay with MCF7 breast; 100% in the assay with HCT-116 colon. Moreover, the figures for the growth with HCC-2998 colon and with KM12 colon were 99.5% and 97.4%, respectively.

`Clc1ccc(C(SCc2ccccc2)SCc2ccccc2)cc1`: the growth with T-47D breast is 79%; in the assay on BT-549 breast, 103%; with MDA-MB-435 melanoma, 97.9%; in the assay on SW-620 colon it was 89.4%; in the assay on MCF7 breast, 93.8%; with HCT-116 colon it was 76.3%. The figures for the growth in the assay on HCC-2998 colon and in the assay with KM12 colon were 120% and 85.1%, respectively.

As for `Cc1ccc2[nH]c3ccccc3c2c1`, the growth in the assay on T-47D breast was 93%; in the assay with BT-549 breast, 102%; with MDA-MB-435 melanoma, 101%; in the assay with SW-620 colon, 101%; with MCF7 breast, 104%; with HCT-116 colon it was 98.3%. Besides, the growth in the assay on HCC-2998 colon was 100%; with KM12 colon, 101%.

Regarding `C=CC1=NC(C)(C)CC(C)O1` (stereo unspecified), the growth is 92.2% in the assay on T-47D breast; 109% in the assay with BT-549 breast; 94.7% in the assay on MDA-MB-435 melanoma; 104% in the assay with SW-620 colon; 93.4% in the assay on MCF7 breast; 107% in the assay on HCT-116 colon. Besides, the growth with HCC-2998 colon was 110%; in the assay on KM12 colon, 109%.

For `Nc1ncc([N+](=O)[O-])cn1`, the growth was 103% with T-47D breast; 111% in the assay with BT-549 breast; 113% with MDA-MB-435 melanoma; 104% in the assay on SW-620 colon; 98.1% in the assay with MCF7 breast; 106% in the assay on HCT-116 colon. Moreover, the growth with HCC-2998 colon is 107%; in the assay on KM12 colon it was 101%.

Source of the values: PubChem BioAssay (NCI).
